The record followed here is PubChem BioAssay (EPA / NIEHS).

Where “and” joins values, the source holds several entries; their conditions need not be identical. Identical values can stand only once. Some structures have more than one record in an assay (separate samples or runs), and their calls can disagree. Calls of active or inactive are those of the source. Rule for the calls: active = hit-call score of the fitted dose curve at least 0.9, where 1 is the maximum; inactive = score below 0.9.

Chain of Paired box protein Pax-6 (Homo sapiens) (P26367 whole entry, looked up): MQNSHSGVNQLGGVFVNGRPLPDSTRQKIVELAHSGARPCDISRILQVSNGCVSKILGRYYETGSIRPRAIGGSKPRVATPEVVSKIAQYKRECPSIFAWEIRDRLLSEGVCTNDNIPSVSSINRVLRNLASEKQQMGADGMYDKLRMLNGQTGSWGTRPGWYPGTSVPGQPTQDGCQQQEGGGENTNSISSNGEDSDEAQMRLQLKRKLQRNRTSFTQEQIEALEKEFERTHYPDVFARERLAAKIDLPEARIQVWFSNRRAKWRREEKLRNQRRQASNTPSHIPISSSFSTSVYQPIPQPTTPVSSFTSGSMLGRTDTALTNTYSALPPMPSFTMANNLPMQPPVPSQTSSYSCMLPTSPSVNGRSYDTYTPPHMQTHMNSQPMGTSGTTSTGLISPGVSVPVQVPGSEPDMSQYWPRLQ

This test concerns the target Paired box protein Pax-6 (Homo sapiens) (UniProt P26367). The experiment in a line: ATG_Pax6_CIS: Attagene CIS-FACTORIAL HepG2 Assay for human Paired Box 6 (PAX6) (AID 2282956). As to conditions: HepG2 CIS-FACTORIAL PAX6 reporter transcription, RNA readout; actives raise or lower the signal. The procedure: ATG_CIS is a cell-based, multiplexed-readout assay that uses HepG2, a human liver cell line, with measurements taken at 24 hours after chemical dosing in a 24-well plate.ATG_Pax6_CIS is one of 52 assay component(s) measured or calculated from the ATG_CIS assay. It is designed to make measurements of mRNA induction, a form of inducible reporter, as detected with fluorescence intensity signals by Reverse transcription polymerase chain reaction (RT-PCR) and Capillary electrophoresis technology.Data from the assay component ATG_Pax6_CIS was analyzed into 1 assay endpoint. This assay endpoint, ATG_Pax6_CIS, was analyzed with bidirectional fitting relative to DMSO as the negative control and baseline of activity. Using a type of inducible reporter, measures of mRNA for gain or loss-of-signal activity can be used to understand the reporter gene at the transcription factor-level as they relate to the gene PAX6. Furthermore, this assay endpoint can be referred to as a primary readout, because this assay has produced multiple assay endpoints where this one serves a reporter gene function. To generalize the intended target to other relatable targets, this assay endpoint is annotated to the dna binding intended target family, where the subfamily is paired box protein.
Human liver HepG2 cells are transiently transfected with multiple reporter transcription units (MRTUs) in 6-well plates using FuGene 6 reagent (Roche; 3 ml FuGene/1 mg DNA). The MRTU constructs are regulated by a cis-regulating element (promoter). […] A major difference between the CIS and TRANS system is that in CIS activities of endogenous TFs are measured, whereas the TRANS assay evaluates changes in activities of exogenous, chimeric NR-Gal4 proteins. […] At the end of 24 hour incubation, total RNA was isolated using TriZol reagent (Invitrogen). The isolated RNA is then reverse-transcribed using oligo(dT) primer and Mo-MLV reverse transcriptase (Invitrogen) with DNAse I (Ambion) treatment for 30 min. The one-tenth of the produced cDNA was amplified by PCR using Taq DNA polymerase (Invitrogen) and two reporter sequence-specific primers. The PCR products were fluorescently labeled by primer extension with 6-arboxyfluorescein (6-FAM) 5'-labeled reporter sequence-specific primer (2 min at 95 C, 20 s at 68 C and 10 min at 72 C) and these products were digested with 5U of HpaI (New England Biolabs) for 2h at 37 C. The fragments were purified using Qiaquick PCR columns (Qiagen), analyzed on an ABI 3130xL genetic analyzer (Applied Biosystems) with peak positions identified by using a set of X-rhodamine (ROX)-labeled MapMarker1000 molecular weight standards (BioVentures). The raw capillary electrophoresis data was processed using Attagraph software (Attagene).
Turning to `O=C(O)c1cccc(C(=O)O)n1`, the result was inactive.

For `O=C1OC2(c3ccccc31)c1cc(I)c(O)c(I)c1Oc1c2cc(I)c(O)c1I`, the outcome was inactive and the AC50 is 37.6 µM (active).

As for `C=CC(=O)OCCN(CC)CC`, the AC50 was 58.9 µM (active).

Consider `CC(O)COc1ccccc1` (stereo not given), for which the result was inactive.

Regarding `O=C(O)C(F)(F)OC(F)(F)C(F)(F)OC(F)(F)C(F)(F)OC(F)(F)C(F)(F)C(F)(F)C(F)(F)F`, the AC50 was 25.9 µM (active) and 29.1 µM (active).

For the molecule `C/C=C/C(=O)C1=C(C)CCCC1(C)C`, the AC50 is 39.7 µM (active).

As to `Cc1cncc(C)c1`, the call was inactive.

Turning to `CN(CCO)S(=O)(=O)C(F)(F)C(F)(F)C(F)(F)C(F)(F)C(F)(F)C(F)(F)C(F)(F)C(F)(F)F`, the result was inactive.

`OCC(CO)(CBr)CBr`: the molecule was classed as inactive.

In the case of `OCCN1CN(CCO)CN(CCO)C1`, the AC50 was 173 µM (active).

In the case of `C=CC(C)(CCC=C(C)C)OC(C)=O` (stereo not given), the result was inactive.

For the molecule `COc1ccccc1NC(=O)c1cc2ccccc2cc1O`, the AC50 is 54.8 µM (active).

Take `Cc1cc(Cc2cc(C)cc(C(C)(C)C)c2O)c(O)c(C(C)(C)C)c1`: the outcome was inactive.

As for `CCO[Si](C)(C)OCC`, the call was inactive.

Consider `Cc1ccc(N=Nc2c(O)ccc3ccccc23)c(C)c1`, for which the result was inactive.

On to `Nc1ccc(O)c(C(=O)O)c1`, for which the call was inactive.

For `CCc1cccc(CC)c1N(COC)C(=O)CS(=O)(=O)O`, the molecule was called inactive.

On to `CC(=O)Nc1ccc(O)cc1`, for which the molecule was called inactive.

Take `CCOCCOCC`: the call was inactive.

`CCC(C)c1ccccc1O` (stereo not given): the call was inactive.

Regarding `O=C(c1ccccc1)c1ccccc1`, the result was inactive.

In the case of `CC[N+](CC)(CC)Cc1ccccc1`, the molecule was called inactive.

Consider `C=CC(=C)CC/C=C(\C)CCC=C(C)C`, for which the molecule was called inactive.

As to `C[C@]12CC[C@@H]3c4ccc(O)cc4CC[C@H]3[C@@H]1C[C@@H](O)[C@@H]2O`, the result was inactive.

`C[N+](C)(CCCNS(=O)(=O)CCC(F)(F)C(F)(F)C(F)(F)C(F)(F)C(F)(F)C(F)(F)F)CC(=O)[O-]`: the outcome was inactive.

Regarding `Cc1[nH]nc2c1N=C(c1ccccc1Cl)c1cc([N+](=O)[O-])ccc1N2`, the result was inactive.

Take `c1cc[nH]c1`: the outcome was inactive.

As for `CCCCCCCCCCCC(=O)O`, the molecule was classed as inactive.

Consider `c1cc2cccc3c4cccc5cccc(c(c1)c23)c54`, for which the molecule was classed as inactive.

For the molecule `NC(C(F)(F)F)C(F)(F)F`, the molecule was classed as inactive.

Consider `CCCCCCCCC(C)=O`, for which the molecule was called inactive.

Regarding `O=C1c2ccccc2C(=O)c2c(O)c(O)cc(O)c21`, the call was inactive.

With `O=C(c1cc(O)c(O)c(O)c1)c1ccc(O)c(O)c1O`, the call was inactive.

For `COc1ccc(C#N)cc1`, the result was inactive.

As for `C[C@]12CC[C@@H]3c4ccc(O)cc4CC[C@H]3[C@@H]1CC[C@@H]2OC(=O)CCC1CCCC1`, the molecule was classed as inactive.

Regarding `CCCCC(CC)C(=O)O` (stereo not given), the outcome was inactive.

For `FC(F)(F)C1(F)C(F)(F)C(F)(F)C(F)(F)C(F)(C(F)(F)F)C1(F)F` (stereo not given), the call was inactive.

Consider `Oc1ccc(Cc2ccccc2O)cc1`, for which the call was inactive.

`CCCCCCCCCCCCOC(=O)c1cc(O)c(O)c(O)c1`: the outcome was inactive.
